# Measured values from PubChem BioAssay (NCI).
# This is part of a sample that, as a whole, favours compounds with a hit. Of some 83,000 tested, about 20% had one in any assay.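 Growth was measured after 48 h exposure to one concentration of compound in 96-well plates. Values under 10 count as active.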 A number with no mark means an inactive call. The source made the active and inactive calls.
# Legend:
# Experiment in all cases: NCI-60 one-dose screen, 48 h (100 = growth as untreated, 0 = no growth, -100 = all killed)
# Conditions in all cases: 10 µM unless noted
# [1] = tested on: HCT-15 colon
# [2] = tested on: HT29 colon
# [3] = tested on: SNB-75 CNS
# [4] = tested on: SNB-19 CNS
# [5] = tested on: U251 CNS
# [6] = tested on: PC-3 prostate
# [7] = tested on: LOX IMVI melanoma
# [8] = tested on: UACC-62 melanoma
# [9] = tested on: SK-MEL-28 melanoma
# [10] = tested on: SK-MEL-5 melanoma
Structure (SMILES),growth [1],growth [2],growth [3],growth [4],growth [5],growth [6],growth [7],growth [8],growth [9],growth [10]
COc1cc2c(cc1O)CC[C@@H]1[C@@H]2CC[C@]2(C)[C@@H](OCCCN(C)C)CC[C@@H]12,-54.6% (active),-90.8% (active),-65.4% (active),-20.6% (active),-74.2% (active),-18.6% (active),-91.5% (active),–,–,–
COc1ccc2c(c1)C(=O)/C(=C/c1cccnc1)CC2,92.8%,92.5%,91.6%,88.7%,86.7%,101%,88.5%,–,–,–
COc1ccc(-c2cc(-c3ccc(Nc4ccnc5cc(Cl)ccc45)cc3)nc(N3CCOCC3)n2)cc1,20.7%,8.19% (active),-14.8% (active),28.2%,-37.7% (active),46.9%,-58.6% (active),14.9%,5.53% (active),–
FC(F)(F)c1nc2c(NCc3ccc(-c4ccccc4)cc3)cccc2[nH]1,68.4%,84.4%,90.7%,117%,66.6%,–,82.4%,72.1%,92.1%,88.4%
CCn1c(O)c(/C=N/NC(=O)C(C)c2ccc(CC(C)C)cc2)sc1=S (configuration not stated),17.6%,10.1%,-2% (active),37.5%,15.6%,–,27.1%,46%,69.6%,17%
COc1ccc2c(c1)O/C(=C\c1cccc(OCC(=O)Nc3nc4c(s3)CCCC4)c1)C2=O,84.8%,84.7%,29.3%,76.1%,73.1%,–,-100% (active),76.1%,114%,97.9%
O=c1nc2oc3ccc4ccccc4c3cc-2s1,32.4%,15.2%,-16.1% (active),31.9%,12.5%,–,33.5%,37.6%,56.7%,10.8%
Cc1nn(-c2ccc(F)cc2)c2ncnc(Nc3ccc(NC(=O)Nc4ccc(Cl)c(C(F)(F)F)c4)cc3)c12,11.2%,37.9%,32.4%,23.7%,19.5%,–,34.8%,11%,17.8%,61.1%
Cn1cc(-c2nonc2-c2cn(C)c3ccc(F)cc23)c2cc(F)ccc21,30.8%,12.3%,53.8%,60.1%,45.2%,–,57.9%,50.6%,69%,51.4%
COc1ccc2c(c1)CC/C(=C\c1cncc(Br)c1)C2=O,94.7%,79.7%,120%,90.7%,85.9%,92.7%,88.3%,–,–,–
Fc1ccc2[nH]cc(SSc3c[nH]c4ccc(F)cc34)c2c1,25.8%,39.2%,64.1%,41.1%,13.8%,–,25.5%,63.8%,75.6%,70%
C#Cc1cccc(NC(=O)c2ccccc2NC(=O)CCl)c1,68.7% [8.25 µM],86.1% [8.25 µM],70.5% [8.25 µM],74.2% [8.25 µM],74.6% [8.25 µM],–,91.4% [8.25 µM],85.1% [8.25 µM],102% [8.25 µM],87.7% [8.25 µM]
CCOc1nc(-c2ccccc2)cc2c(O)c(C(=O)N/N=C/c3ccc(O)cc3O)[nH]c(=O)c12,23.9%,48.3%,59.6%,43.2%,21.2%,–,-0.51% (active),9.73% (active),60%,21.9%
O=C1CSC(=S)N1CCc1ccc(O)cc1,59.3%,107%,71.3%,93%,100%,–,77.1%,87.5%,101%,97.1%
CCCCC[C@H]1C/C=C2/C(=O)C=C[C@@H]2C/C=C\CCCC(=O)O1,-18.8% (active),-69.1% (active),-33.6% (active),1.16% (active),-78.2% (active),-38.4% (active),-79.1% (active),–,–,–
Cc1cc2nc3[nH]c4ccccc4c3nc2cc1C,80.3%,95.1%,51.2%,89.7%,58.1%,–,64.1%,90.3%,90%,88.9%
N#Cc1c(N)n(CCNC(=O)c2ccccc2)c2nc3ccccc3nc12,111%,104%,116%,119%,115%,–,113%,103%,123%,132%
NC(=NCCCOc1ccc(Cl)cc1)Nc1ccc(Cl)cc1,56%,1.24% (active),44.8%,19.3%,41.2%,26.7%,40.3%,–,–,–
FC(F)(F)c1ccc(-c2cn3nc(-c4c[nH]c5ccc(Br)cc45)sc3n2)cc1,70.6%,97.4%,86.1%,100%,92.2%,–,88.2%,84.8%,111%,96.3%
O=C1OCC2=C1C(c1ccncc1)c1cc3c(cc1N2CCO)OCO3 (configuration not stated),103%,106%,95.7%,100%,96.7%,–,99.9%,94.9%,102%,98.6%
COc1ccc2c(c1)c(-c1nonc1-c1cn(C)c3ccccc13)cn2C,25.7%,8.38% (active),-6.82% (active),34.9%,32.8%,–,47.2%,38%,63.1%,13.3%
Cn1cc(C(=O)c2nc(-c3c[nH]c4ccccc34)no2)c2ccccc21,25.6%,35.8%,55.6%,91.8%,92.4%,–,83.9%,60.3%,94%,16.8%
NC(=O)c1cc(Cl)ccc1NC(=O)/C=C/c1ccccc1,27.3%,8.83% (active),0.0967% (active),26.7%,29.8%,–,53.3%,47.7%,40.6%,5.23% (active)
O=C1c2cccc3cccc(c23)C(=O)N1CCCCN1CCN(CCCCOc2ccc(-c3nc4ccc(N5CCOCC5)cc4[nH]3)cc2)CC1,87.8%,83.3%,84.8%,89.4%,74.6%,–,93.7%,92.8%,81.5%,89.2%
CC(=O)c1nc2ccccc2n1CC(=O)c1cccc(Cl)c1,27.3%,94%,21%,24.1%,14.3%,–,36.9%,31.5%,67.7%,-13.2% (active)
Cc1nc(Nc2ccc(F)c(Cl)c2)sc1C(=O)O,11.3%,3.5% (active),-13.4% (active),26.2%,8.16% (active),7.92% (active),2.1% (active),–,–,–
COc1ccc2c(c1)C(=O)/C(=C/c1ccccn1)CC2,68.5%,43.3%,75.8%,76.1%,69.3%,87.6%,44.5%,–,–,–
O=C(COc1cccc(/C=C2\COc3ccc(Cl)cc3C2=O)c1)c1ccc(Cl)cc1,82%,97.7%,67.8%,90.5%,87.5%,–,76.1%,80.9%,119%,94.3%
CCN(CC)S(=O)(=O)c1ccc(OC)c(NC(=O)c2[nH]c(C)c3c2CCCCC3=O)c1,18.9%,14.5%,9.16% (active),45.2%,43.6%,–,9.93% (active),16.2%,55.7%,-21.8% (active)
